Laboratory results published in publication PMC7862700, “An all-to-all approach to the identification of sequence-specific readers for epigenetic DNA modifications on cytosine”.

Legend:
Experiment in all cases: DAPPL (digital affinity profiling via proximity ligation, sequencing); 10 mM Tris-HCl pH 7.5, 50 mM NaCl, 1 mM DTT, 4% glycerol, room temperature, 30 min; GST-TFs on glutathione beads, 16-mer random dsDNA library, 0.1% formaldehyde crosslink after washing; high values mean tight binding
Conditions in all cases: protein: recombinant; tags: N-terminal GST; dsDNA, one strand shown
FLI1 = molecular target: T1, FLI1 (Homo sapiens, UniProt Q01543 1-452)
T1 sequence: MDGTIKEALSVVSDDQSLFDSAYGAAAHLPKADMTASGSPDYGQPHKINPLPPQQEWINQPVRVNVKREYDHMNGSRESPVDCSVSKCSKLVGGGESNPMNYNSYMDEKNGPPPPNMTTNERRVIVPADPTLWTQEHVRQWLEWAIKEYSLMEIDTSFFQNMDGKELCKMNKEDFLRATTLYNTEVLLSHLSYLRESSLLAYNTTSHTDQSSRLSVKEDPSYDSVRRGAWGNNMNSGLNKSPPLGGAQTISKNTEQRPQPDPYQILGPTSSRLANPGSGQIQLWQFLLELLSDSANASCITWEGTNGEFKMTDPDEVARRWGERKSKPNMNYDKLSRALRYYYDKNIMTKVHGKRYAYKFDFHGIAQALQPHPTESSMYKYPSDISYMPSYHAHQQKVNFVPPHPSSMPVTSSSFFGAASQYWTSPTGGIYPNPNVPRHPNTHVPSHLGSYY
Outline: (§1)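 Pools were built from human transcription factors expressed in yeast as GST fusions, captured on glutathione beads and DNA-barcoded, along with a tag-only sample. Incubation with 200 nmole of a 16-mer random double-stranded DNA library lasted 30 min at room temperature in Tris/NaCl/DTT/glycerol buffer, and was followed by washing, 0.1% formaldehyde crosslinking, proximity ligation, PCR amplification and Illumina NextSeq500 sequencing. Binding signal is the quotient of each hexamer's read frequency for a factor and its frequency for the tag-only sample.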

ELK1 = molecular target: T2, ELK1 (Homo sapiens, UniProt P19419 1-428)
T2 sequence: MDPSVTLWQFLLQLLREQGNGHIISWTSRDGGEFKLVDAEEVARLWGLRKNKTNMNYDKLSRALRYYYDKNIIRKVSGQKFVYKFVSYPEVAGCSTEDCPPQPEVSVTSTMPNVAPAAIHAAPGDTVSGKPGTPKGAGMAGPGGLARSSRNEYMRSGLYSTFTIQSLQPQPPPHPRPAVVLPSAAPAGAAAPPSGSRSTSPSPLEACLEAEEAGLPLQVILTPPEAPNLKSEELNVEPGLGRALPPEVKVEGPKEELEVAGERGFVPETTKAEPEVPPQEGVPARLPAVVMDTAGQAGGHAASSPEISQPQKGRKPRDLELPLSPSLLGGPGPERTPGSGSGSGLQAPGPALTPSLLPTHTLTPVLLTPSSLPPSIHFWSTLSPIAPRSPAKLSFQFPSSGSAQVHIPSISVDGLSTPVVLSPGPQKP
Outline: as §1

GABPA = molecular target: T3, GABPA (Homo sapiens, UniProt Q06546 1-454)
T3 sequence: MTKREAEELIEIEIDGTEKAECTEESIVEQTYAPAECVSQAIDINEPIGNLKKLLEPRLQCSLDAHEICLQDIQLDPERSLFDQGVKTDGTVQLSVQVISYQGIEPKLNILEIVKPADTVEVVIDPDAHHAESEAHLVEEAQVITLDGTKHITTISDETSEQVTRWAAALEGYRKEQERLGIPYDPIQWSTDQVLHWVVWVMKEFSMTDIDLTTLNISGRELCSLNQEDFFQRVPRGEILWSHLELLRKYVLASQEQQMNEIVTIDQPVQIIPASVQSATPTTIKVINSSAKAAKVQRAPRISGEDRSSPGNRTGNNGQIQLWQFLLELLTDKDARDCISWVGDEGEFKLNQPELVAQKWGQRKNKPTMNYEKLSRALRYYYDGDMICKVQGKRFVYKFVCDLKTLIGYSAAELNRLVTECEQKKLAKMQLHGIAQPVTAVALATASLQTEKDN
Outline: as §1

ERG = molecular target: T4, ERG (Homo sapiens, UniProt P11308 1-479)
T4 sequence: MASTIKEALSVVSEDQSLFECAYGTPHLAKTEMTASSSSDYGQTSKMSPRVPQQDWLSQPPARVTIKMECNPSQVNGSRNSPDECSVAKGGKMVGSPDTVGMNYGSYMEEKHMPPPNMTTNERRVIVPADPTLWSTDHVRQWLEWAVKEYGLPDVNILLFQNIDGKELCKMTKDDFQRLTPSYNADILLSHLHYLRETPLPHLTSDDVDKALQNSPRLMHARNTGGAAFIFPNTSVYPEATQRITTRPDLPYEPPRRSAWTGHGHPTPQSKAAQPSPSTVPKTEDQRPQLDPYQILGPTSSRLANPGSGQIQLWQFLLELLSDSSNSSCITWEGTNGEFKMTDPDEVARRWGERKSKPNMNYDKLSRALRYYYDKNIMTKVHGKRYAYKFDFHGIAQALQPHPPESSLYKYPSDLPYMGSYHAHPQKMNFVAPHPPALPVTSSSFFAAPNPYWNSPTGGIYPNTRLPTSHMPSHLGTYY
Outline: as §1

ELF1 = ELF1 (Homo sapiens, UniProt P32519 1-619)
Outline: as §1

EHF = molecular target: T5, EHF (Homo sapiens, UniProt Q9NZC4 1-300)
T5 sequence: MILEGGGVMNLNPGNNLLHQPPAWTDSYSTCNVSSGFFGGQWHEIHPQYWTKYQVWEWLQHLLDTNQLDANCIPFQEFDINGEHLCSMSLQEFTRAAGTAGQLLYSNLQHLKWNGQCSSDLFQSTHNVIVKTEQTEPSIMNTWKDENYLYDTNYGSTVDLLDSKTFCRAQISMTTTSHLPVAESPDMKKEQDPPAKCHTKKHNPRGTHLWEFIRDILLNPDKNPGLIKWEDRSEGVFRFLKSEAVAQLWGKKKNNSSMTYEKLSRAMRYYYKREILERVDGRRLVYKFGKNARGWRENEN
Outline: as §1

SPI1 = SPI1 (Homo sapiens, UniProt P17947 1-270)
Outline: as §1

SPIB = SPIB (Homo sapiens, UniProt Q01892 1-262)
Outline: as §1

ELK3 = molecular target: T6, ELK3 (Homo sapiens, UniProt P41970 1-407)
T6 sequence: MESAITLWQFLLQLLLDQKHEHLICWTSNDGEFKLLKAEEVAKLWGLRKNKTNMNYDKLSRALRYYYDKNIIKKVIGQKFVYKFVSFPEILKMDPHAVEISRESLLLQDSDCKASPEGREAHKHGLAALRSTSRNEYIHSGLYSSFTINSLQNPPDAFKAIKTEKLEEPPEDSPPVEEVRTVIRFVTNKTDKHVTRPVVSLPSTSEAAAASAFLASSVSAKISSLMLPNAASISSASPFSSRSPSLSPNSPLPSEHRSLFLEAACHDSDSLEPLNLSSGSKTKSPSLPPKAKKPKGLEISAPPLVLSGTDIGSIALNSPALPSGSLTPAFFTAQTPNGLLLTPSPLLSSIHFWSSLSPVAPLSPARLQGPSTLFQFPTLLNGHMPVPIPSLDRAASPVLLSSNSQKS
Outline: as §1

Chain of ELF1 (P32519 whole entry): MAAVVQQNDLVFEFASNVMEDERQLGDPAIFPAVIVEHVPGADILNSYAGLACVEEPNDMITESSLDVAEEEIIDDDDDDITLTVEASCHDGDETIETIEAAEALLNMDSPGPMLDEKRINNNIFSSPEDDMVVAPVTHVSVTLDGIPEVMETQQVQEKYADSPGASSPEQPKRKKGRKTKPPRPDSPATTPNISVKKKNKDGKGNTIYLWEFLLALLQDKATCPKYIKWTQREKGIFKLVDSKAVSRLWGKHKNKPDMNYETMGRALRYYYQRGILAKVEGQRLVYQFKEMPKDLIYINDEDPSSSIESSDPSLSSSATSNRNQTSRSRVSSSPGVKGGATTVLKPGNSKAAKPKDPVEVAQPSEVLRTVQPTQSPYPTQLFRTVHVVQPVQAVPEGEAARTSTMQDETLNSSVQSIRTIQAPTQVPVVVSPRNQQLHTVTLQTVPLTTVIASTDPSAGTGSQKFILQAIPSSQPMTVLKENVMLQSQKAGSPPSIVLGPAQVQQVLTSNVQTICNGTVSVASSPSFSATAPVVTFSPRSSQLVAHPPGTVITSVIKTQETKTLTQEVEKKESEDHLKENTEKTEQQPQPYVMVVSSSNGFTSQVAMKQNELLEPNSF
Chain of SPIB (Q01892 whole entry): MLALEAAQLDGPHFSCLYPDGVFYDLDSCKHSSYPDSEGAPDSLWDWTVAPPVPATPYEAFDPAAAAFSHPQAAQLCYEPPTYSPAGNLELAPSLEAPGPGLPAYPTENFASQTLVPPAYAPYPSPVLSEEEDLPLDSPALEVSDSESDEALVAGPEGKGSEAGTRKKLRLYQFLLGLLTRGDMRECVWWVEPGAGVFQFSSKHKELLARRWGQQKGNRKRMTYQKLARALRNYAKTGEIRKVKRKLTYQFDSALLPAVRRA

ACCTAT
binding signal (FLI1): 1.18 fold enrichment (6-mer frequency, TF over GST control)
binding signal (ELK1): 1.26 fold enrichment (6-mer frequency, TF over GST control)
binding signal (GABPA): 1.16 fold enrichment (6-mer frequency, TF over GST control)
binding signal (ERG): 1.07 fold enrichment (6-mer frequency, TF over GST control)
binding signal (ELF1): 1.21 fold enrichment (6-mer frequency, TF over GST control)
binding signal (EHF): 1.21 fold enrichment (6-mer frequency, TF over GST control)
binding signal (SPI1): 1.17 fold enrichment (6-mer frequency, TF over GST control)
binding signal (SPIB): 1.15 fold enrichment (6-mer frequency, TF over GST control)
binding signal (ELK3): 1.17 fold enrichment (6-mer frequency, TF over GST control)
